# Measured values published in the supplement of paper PMC10849652.
# About 7,900 targets were measured; listed, in parts, are those with a hit and a random draw of the rest. About 0.6% of all pairs of compound and target were hits.
# Assays:
# Assay in all cases: log2 fold change, soluble protein after heating vs DMSO (PISA); higher = thermal stabilisation; K562 cells, 10 uM, 30 min; active = over 0.2 and 3.5 SD of the protein, either way, in both replicates (recomputed)
# saracatinib = compound: CN1CCN(CCOc2cc(OC3CCOCC3)c3c(Nc4c(Cl)ccc5c4OCO5)ncnc3c2)CC1 [saracatinib]
# How it was run: (§1)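 Values are thermal stability changes relative to control samples and are taken from duplicates. They are stated as log2 fold changes. Before quantification by TMTpro 16plex LC-MS/MS with equalised channel sums, K562 cells at 2×10^6 cells/mL were treated with 10 μM compound for 30 min, heated in aliquots for 3 min across 48°C-58°C, pooled, extracted in PBS with 0.5% NP-40 at 4°C, and centrifuged at 21,000xg for 90 min to give the soluble supernatant.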
# sotrastaurin = compound: CN1CCN(c2nc(C3=C(c4c[nH]c5ccccc45)C(=O)NC3=O)c3ccccc3n2)CC1 [sotrastaurin]
# How it was run: as §1
# alvocidib = compound: CN1CC[C@H](c2c(O)cc(O)c3c(=O)cc(-c4ccccc4Cl)oc23)[C@H](O)C1 [alvocidib]
# How it was run: as §1
# Tubastatin A = compound: CN1CCc2c(c3ccccc3n2Cc2ccc(C(=O)NO)cc2)C1 [Tubastatin A]
# How it was run: as §1
# [1] = compound: CNC(=O)C1=CC=CC=C1NC2=NC(=NC=C2Cl)NC3=C(C=C(C=C3)N4CCOCC4)OC
# How it was run: as §1
# defactinib = compound: CNC(=O)c1ccc(Nc2ncc(C(F)(F)F)c(NCc3nccnc3N(C)S(C)(=O)=O)n2)cc1 [defactinib]
# How it was run: as §1
# rucaparib = compound: CNCc1ccc(-c2[nH]c3cc(F)cc4c3c2CCNC4=O)cc1 [rucaparib]
# How it was run: as §1
# [2] = compound: CNc1nc(-c2ccc3c(N)n[nH]c3c2)cc(N2C[C@@H](C(=O)NC3CCCCC3)CC[C@H]2C)n1
# How it was run: as §1
# encorafenib = compound: COC(=O)N[C@@H](C)CNc1nccc(-c2cn(C(C)C)nc2-c2cc(Cl)cc(NS(C)(=O)=O)c2F)n1 [encorafenib]
# How it was run: as §1
# [3] = compound: COC(=O)[C@H](CCSC)NC(=O)C1=C(C=C(C=C1)NC[C@H](CS)N)C2=CC=CC=C2
# How it was run: as §1
# Sequence of UniProt Q13123 (Q13123 whole entry, looked up): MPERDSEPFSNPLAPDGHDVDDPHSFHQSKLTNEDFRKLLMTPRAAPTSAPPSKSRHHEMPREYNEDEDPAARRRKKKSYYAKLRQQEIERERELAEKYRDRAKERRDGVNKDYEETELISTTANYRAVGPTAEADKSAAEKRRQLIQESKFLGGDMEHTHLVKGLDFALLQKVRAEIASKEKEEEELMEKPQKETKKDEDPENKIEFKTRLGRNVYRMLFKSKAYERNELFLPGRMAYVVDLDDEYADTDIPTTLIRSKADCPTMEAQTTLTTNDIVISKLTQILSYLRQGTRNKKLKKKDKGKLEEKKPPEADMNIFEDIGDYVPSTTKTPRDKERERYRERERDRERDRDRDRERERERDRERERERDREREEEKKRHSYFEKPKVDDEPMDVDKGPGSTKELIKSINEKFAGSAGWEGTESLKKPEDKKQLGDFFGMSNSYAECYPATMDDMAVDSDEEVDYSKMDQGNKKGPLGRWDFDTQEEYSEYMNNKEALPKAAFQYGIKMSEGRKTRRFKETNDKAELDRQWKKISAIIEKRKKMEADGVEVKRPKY
# Sequence of UniProt Q9NVH2 (Q9NVH2 whole entry, looked up): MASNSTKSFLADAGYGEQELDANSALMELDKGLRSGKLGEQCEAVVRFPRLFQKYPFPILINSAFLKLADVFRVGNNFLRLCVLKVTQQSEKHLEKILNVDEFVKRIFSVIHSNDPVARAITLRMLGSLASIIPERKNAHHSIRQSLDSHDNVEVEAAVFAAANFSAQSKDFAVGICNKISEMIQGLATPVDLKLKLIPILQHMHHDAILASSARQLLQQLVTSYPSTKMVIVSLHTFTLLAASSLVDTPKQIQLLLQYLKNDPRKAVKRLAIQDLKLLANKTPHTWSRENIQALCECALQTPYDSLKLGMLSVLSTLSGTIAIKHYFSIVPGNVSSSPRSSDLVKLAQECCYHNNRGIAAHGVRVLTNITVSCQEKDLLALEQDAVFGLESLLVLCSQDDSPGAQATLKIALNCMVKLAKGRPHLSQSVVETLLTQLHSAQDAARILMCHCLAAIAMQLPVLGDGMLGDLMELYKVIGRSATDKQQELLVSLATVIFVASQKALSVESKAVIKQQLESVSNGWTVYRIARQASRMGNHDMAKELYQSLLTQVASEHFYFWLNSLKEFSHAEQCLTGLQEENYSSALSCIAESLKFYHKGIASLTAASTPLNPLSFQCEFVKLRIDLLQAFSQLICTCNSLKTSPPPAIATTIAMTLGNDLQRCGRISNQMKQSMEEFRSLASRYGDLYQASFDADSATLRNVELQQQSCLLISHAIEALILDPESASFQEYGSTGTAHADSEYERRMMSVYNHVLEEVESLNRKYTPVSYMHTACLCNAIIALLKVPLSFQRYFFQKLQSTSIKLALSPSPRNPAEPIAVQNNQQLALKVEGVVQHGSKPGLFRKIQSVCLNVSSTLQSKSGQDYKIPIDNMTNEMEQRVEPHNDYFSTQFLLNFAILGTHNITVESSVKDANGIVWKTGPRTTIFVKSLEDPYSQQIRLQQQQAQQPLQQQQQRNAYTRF
# Sequence of UniProt Q9BU23 (Q9BU23 whole entry, looked up): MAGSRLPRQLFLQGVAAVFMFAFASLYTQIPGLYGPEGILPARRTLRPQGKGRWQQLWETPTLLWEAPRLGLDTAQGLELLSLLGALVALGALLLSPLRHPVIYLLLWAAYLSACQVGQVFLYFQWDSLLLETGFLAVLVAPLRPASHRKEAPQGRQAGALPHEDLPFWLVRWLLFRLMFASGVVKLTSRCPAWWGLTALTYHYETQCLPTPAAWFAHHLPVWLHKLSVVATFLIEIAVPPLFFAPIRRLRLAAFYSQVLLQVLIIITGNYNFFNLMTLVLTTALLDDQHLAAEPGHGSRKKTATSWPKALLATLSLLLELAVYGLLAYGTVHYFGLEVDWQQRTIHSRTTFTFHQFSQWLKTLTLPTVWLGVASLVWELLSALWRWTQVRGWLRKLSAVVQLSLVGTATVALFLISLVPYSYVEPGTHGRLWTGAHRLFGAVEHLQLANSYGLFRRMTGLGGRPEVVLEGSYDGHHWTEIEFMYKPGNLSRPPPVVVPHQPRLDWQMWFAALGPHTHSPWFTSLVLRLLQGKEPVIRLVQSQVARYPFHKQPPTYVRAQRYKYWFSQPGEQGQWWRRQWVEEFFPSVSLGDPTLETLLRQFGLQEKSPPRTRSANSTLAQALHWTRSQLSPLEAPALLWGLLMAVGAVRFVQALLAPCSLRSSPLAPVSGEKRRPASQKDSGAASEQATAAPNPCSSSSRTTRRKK
# Sequence of UniProt P49137 (P49137 whole entry, looked up): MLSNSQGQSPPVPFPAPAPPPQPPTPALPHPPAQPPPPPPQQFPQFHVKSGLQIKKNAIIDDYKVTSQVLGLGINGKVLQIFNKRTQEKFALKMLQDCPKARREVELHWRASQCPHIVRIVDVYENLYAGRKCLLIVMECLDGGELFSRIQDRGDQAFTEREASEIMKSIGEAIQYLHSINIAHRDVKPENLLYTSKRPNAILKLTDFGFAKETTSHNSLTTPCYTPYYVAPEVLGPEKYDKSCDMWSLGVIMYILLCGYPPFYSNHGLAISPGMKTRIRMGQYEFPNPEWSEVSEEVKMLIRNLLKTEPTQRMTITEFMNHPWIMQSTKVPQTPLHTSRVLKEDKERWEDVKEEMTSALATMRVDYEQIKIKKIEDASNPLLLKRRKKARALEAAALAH
# Sequence of UniProt Q9BRT3 (Q9BRT3 whole entry, looked up): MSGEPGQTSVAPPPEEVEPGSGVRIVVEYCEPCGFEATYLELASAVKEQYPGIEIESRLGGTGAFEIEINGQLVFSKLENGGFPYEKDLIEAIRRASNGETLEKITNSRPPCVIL
# Sequence of UniProt Q16539 (Q16539 whole entry, looked up): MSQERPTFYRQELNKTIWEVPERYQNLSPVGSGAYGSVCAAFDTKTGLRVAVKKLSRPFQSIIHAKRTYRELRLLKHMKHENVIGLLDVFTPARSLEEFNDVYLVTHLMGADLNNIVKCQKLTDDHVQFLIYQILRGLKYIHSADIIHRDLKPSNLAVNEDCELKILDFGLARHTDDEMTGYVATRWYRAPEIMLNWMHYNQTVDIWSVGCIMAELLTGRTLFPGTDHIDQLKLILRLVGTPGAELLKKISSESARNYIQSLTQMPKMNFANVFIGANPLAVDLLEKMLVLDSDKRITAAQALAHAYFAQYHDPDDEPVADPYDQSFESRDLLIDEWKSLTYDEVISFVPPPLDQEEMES
# Sequence of UniProt Q13418 (Q13418 whole entry, looked up): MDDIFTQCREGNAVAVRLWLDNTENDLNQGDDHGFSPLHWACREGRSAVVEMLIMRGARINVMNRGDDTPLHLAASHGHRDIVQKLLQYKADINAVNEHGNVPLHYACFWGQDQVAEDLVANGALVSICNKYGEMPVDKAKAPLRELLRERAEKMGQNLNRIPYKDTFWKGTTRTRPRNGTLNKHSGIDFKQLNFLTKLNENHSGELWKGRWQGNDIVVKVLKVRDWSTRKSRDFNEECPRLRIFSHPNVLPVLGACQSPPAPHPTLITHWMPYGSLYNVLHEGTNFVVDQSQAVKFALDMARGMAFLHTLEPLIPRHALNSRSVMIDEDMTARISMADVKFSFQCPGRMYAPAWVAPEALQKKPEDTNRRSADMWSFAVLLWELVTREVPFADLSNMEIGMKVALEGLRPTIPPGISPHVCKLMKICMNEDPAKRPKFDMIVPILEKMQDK
# Sequence of UniProt Q92615 (Q92615 whole entry, looked up): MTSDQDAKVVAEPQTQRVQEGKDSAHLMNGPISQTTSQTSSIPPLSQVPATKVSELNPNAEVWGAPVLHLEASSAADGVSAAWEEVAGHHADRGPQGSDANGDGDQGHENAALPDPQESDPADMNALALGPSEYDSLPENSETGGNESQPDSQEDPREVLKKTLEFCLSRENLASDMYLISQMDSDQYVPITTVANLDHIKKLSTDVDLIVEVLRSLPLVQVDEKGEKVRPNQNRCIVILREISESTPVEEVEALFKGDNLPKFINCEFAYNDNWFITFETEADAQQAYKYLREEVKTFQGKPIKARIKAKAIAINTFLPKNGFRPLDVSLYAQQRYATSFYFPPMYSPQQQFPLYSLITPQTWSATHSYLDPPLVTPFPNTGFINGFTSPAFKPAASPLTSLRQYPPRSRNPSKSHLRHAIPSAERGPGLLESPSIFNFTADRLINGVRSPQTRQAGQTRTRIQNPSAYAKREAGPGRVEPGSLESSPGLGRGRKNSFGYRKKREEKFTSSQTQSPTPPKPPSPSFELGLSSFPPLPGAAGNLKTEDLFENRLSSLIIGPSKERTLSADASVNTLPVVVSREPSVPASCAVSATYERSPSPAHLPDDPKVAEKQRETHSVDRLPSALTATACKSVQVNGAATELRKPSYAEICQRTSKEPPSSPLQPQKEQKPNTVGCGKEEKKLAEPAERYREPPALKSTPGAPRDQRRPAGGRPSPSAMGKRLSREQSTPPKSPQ
# Sequence of UniProt Q9BPX6 (Q9BPX6 whole entry, looked up): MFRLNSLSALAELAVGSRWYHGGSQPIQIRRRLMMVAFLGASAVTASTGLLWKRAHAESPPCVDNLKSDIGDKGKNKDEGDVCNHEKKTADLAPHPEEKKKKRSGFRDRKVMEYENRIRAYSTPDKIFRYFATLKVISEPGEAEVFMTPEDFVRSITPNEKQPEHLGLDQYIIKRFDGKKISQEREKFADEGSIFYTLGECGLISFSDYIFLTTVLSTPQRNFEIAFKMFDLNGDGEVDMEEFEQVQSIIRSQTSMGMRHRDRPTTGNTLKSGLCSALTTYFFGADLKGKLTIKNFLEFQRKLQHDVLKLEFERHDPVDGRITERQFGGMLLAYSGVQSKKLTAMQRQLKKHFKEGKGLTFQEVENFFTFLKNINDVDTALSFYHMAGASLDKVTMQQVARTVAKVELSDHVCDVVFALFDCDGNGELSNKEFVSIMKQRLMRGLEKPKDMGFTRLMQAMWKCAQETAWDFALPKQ
# Sequence of UniProt Q96A72 (Q96A72 whole entry, looked up): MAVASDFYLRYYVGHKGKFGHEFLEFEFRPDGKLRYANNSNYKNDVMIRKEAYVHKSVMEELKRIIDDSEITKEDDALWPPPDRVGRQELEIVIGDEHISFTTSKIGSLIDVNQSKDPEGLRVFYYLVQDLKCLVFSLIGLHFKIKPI
Target,log2 fold change (saracatinib),log2 fold change (sotrastaurin),log2 fold change (alvocidib),log2 fold change (Tubastatin A),log2 fold change [1],log2 fold change (defactinib),log2 fold change (rucaparib),log2 fold change [2],log2 fold change (encorafenib),log2 fold change [3]
MAPKAPK2 (UniProt P49137),0.077 (inactive),-0.035 (inactive),0 (inactive),-0.006 (inactive),-0.01 (inactive),-0.013 (inactive),0 (inactive),-0.022 (inactive),0.139 (inactive),0.023 (inactive)
ILKAP (UniProt Q9H0C8),-0.057 (inactive),-0.087 (inactive),-0.152 (inactive),0.055 (inactive),-0.021 (inactive),-0.155 (inactive),0.011 (inactive),0.055 (inactive),0.061 (inactive),-0.078 (inactive)
KLC2 (UniProt Q9H0B6),-0.107 (inactive),-0.032 (inactive),-0.095 (inactive),0.086 (inactive),-0.017 (inactive),-0.13 (inactive),0.001 (inactive),0.051 (inactive),0.036 (inactive),-0.051 (inactive)
KPNA6 (UniProt O60684),-0.004 (inactive),-0.117 (inactive),-0.073 (inactive),0.008 (inactive),0.082 (inactive),-0.06 (inactive),0.092 (inactive),-0.042 (inactive),0.12 (inactive),-0.099 (inactive)
KNTC1 (UniProt P50748),-0.034 (inactive),-0.051 (inactive),0.013 (inactive),0.018 (inactive),0.033 (inactive),-0.044 (inactive),0.021 (inactive),-0.076 (inactive),0.077 (inactive),-0.041 (inactive)
LIMD1 (UniProt Q9UGP4),0.074 (inactive),-0.011 (inactive),-0.03 (inactive),-0.034 (inactive),-0.029 (inactive),-0.03 (inactive),-0.008 (inactive),-0.01 (inactive),0.004 (inactive),0.004 (inactive)
MARK2 (UniProt E9PC69),-0.103 (inactive),-0.555 (inactive),-0.007 (inactive),0.278 (inactive),-1.12 (active),-0.07 (inactive),0.187 (inactive),0.037 (inactive),0.144 (inactive),-0.028 (inactive)
LENG8 (UniProt Q96PV6),-0.112 (inactive),-0.043 (inactive),-0.074 (inactive),-0.021 (inactive),-0.125 (inactive),-0.316 (inactive),0.044 (inactive),0.133 (inactive),0.129 (inactive),-0.133 (inactive)
MIA2 (UniProt Q96PC5),0.003 (inactive),-0.106 (inactive),-0.052 (inactive),-0.013 (inactive),0.021 (inactive),-0.085 (inactive),0.074 (inactive),-0.001 (inactive),0.07 (inactive),0.037 (inactive)
MIEF1 (UniProt Q9NQG6),-0.016 (inactive),-0.042 (inactive),-0.031 (inactive),-0.024 (inactive),-0.002 (inactive),0.014 (inactive),-0.009 (inactive),-0.088 (inactive),0.023 (inactive),-0.018 (inactive)
MICU1 isoform 3 (UniProt Q9BPX6),-0.073 (inactive),0 (inactive),0.005 (inactive),-0.007 (inactive),-0.054 (inactive),0.172 (inactive),0.134 (inactive),-0.012 (inactive),0.121 (inactive),-0.05 (inactive)
LMF2 (UniProt Q9BU23),0.006 (inactive),-0.043 (inactive),0.035 (inactive),0.048 (inactive),0.007 (inactive),0 (inactive),0.082 (inactive),-0.02 (inactive),0.052 (inactive),-0.04 (inactive)
LARP4B (UniProt Q92615),-0.009 (inactive),-0.083 (inactive),0.004 (inactive),-0.033 (inactive),-0.025 (inactive),-0.037 (inactive),0.273 (inactive),0.02 (inactive),0.094 (inactive),0.032 (inactive)
MFSD5 isoform 2 (UniProt Q6N075),0.058 (inactive),0.122 (inactive),0.029 (inactive),-0.093 (inactive),0.069 (inactive),0.039 (inactive),0.058 (inactive),-0.065 (inactive),-0.022 (inactive),0.012 (inactive)
MAPK14 isoform 2 (UniProt Q16539),0.486 (inactive),-0.085 (inactive),-0.021 (inactive),0.145 (inactive),0.559 (inactive),-0.25 (inactive),0.127 (inactive),-0.029 (inactive),0.91 (active),-0.014 (inactive)
INTS7 (UniProt Q9NVH2),0.035 (inactive),-0.503 (active),-0.095 (inactive),0 (inactive),0.529 (active),-0.096 (inactive),0.019 (inactive),-0.003 (inactive),0.036 (inactive),-0.019 (inactive)
MED22 (UniProt Q15528),-0.089 (inactive),-0.007 (inactive),-0.055 (inactive),0.332 (inactive),-0.051 (inactive),-0.043 (inactive),0.021 (inactive),0.044 (inactive),0.12 (inactive),0.097 (inactive)

Target,log2 fold change (saracatinib),log2 fold change (sotrastaurin),log2 fold change (alvocidib),log2 fold change (Tubastatin A),log2 fold change [1],log2 fold change (defactinib),log2 fold change (rucaparib),log2 fold change [2],log2 fold change (encorafenib),log2 fold change [3]
MAGOHB (UniProt Q96A72),-0.047 (inactive),-0.009 (inactive),0.03 (inactive),0.014 (inactive),-0.007 (inactive),-0.003 (inactive),-0.021 (inactive),0.022 (inactive),0.019 (inactive),-0.071 (inactive)
IGFBP2 (UniProt P18065),-0.049 (inactive),0.223 (inactive),0.212 (inactive),-0.032 (inactive),-0.06 (inactive),0.134 (inactive),0.003 (inactive),-0.148 (inactive),0.028 (inactive),-0.053 (inactive)
LMBRD1 (UniProt Q9NUN5),0.154 (inactive),0.023 (inactive),0.042 (inactive),0.098 (inactive),0.052 (inactive),0.047 (inactive),-0.023 (inactive),-0.173 (inactive),0.053 (inactive),-0.057 (inactive)
KIF2C (UniProt Q99661),0.003 (inactive),-0.048 (inactive),-0.019 (inactive),0.024 (inactive),-0.017 (inactive),-0.051 (inactive),0.019 (inactive),0.064 (inactive),0.142 (inactive),-0.092 (inactive)
LDLR (UniProt P01130),0.113 (inactive),0.003 (inactive),-0.04 (inactive),-0.002 (inactive),0.003 (inactive),-0.033 (inactive),0 (inactive),-0.065 (inactive),0.01 (inactive),0.104 (inactive)
INPP5B (UniProt P32019),0.024 (inactive),-0.079 (inactive),-0.076 (inactive),0.07 (inactive),-0.007 (inactive),0.112 (inactive),0.066 (inactive),0.043 (inactive),-0.151 (inactive),0.141 (inactive)
ILK (UniProt Q13418),-0.119 (inactive),0.043 (inactive),-0.107 (inactive),0.01 (inactive),-0.034 (inactive),0 (inactive),0.026 (inactive),0.031 (inactive),0.03 (inactive),0.06 (inactive)
METAP1D (UniProt Q6UB28),0.088 (inactive),-0.042 (inactive),-0.086 (inactive),-0.181 (inactive),0.036 (inactive),0.013 (inactive),-0.074 (inactive),0.04 (inactive),0.006 (inactive),0.006 (inactive)
MAST4 (UniProt O15021),0.006 (inactive),-0.103 (inactive),-0.065 (inactive),0.012 (inactive),-0.087 (inactive),-0.149 (inactive),-0.101 (inactive),-0.006 (inactive),0.042 (inactive),-0.017 (inactive)
LMNB1 (UniProt P20700),0.029 (inactive),-0.11 (inactive),-0.173 (inactive),-0.016 (inactive),0.007 (inactive),-0.166 (inactive),-0.035 (inactive),-0.095 (inactive),0.016 (inactive),0.032 (inactive)
KHDRBS1 (UniProt Q07666),0.025 (inactive),0.018 (inactive),0.027 (inactive),-0.006 (inactive),0 (inactive),0.042 (inactive),0.248 (active),-0.009 (inactive),-0.009 (inactive),-0.05 (inactive)
MIEN1 (UniProt Q9BRT3),0.049 (inactive),-0.067 (inactive),-0.141 (inactive),0.069 (inactive),-0.002 (inactive),-0.067 (inactive),-0.032 (inactive),-0.019 (inactive),-0.051 (inactive),0.129 (inactive)
MIEF1 (UniProt L0R8F8),-0.068 (inactive),-0.008 (inactive),0.009 (inactive),0.041 (inactive),0.008 (inactive),-0.003 (inactive),0.024 (inactive),-0.074 (inactive),0.008 (inactive),0.015 (inactive)
KPNA1 (UniProt P52294),-0.014 (inactive),-0.174 (inactive),-0.019 (inactive),0.021 (inactive),0.006 (inactive),-0.064 (inactive),0.151 (inactive),-0.078 (inactive),0.197 (inactive),0 (inactive)
MAPK8 isoform 3 (UniProt P45983),-0.006 (inactive),0.052 (inactive),0.087 (inactive),0.009 (inactive),0.942 (active),-0.009 (inactive),0.031 (inactive),-0.07 (inactive),0.029 (inactive),-0.029 (inactive)
IK (UniProt Q13123),-0.006 (inactive),-0.037 (inactive),0.108 (inactive),0.05 (inactive),-0.036 (inactive),0.013 (inactive),0.198 (inactive),-0.059 (inactive),0.197 (inactive),0.002 (inactive)
